High-throughput results: PubChem, National Center for Advancing Translational Sciences (NCATS)
Most compounds without a hit are left out; they make up all but 9.4% or so of the library.
IMPase Li cell: qHTS Assay for Identifying the Cell-Membrane Permeable IMPase Inhibitors: Potentiation with Lithium; CHO-M1 cells, IP1 TR-FRET (IP-One), carbachol + lithium; Potency, µM (doses to about 59.4 µM), for inactives: at the top dose activity, negative = IMPase inhibition, usual class: inhibitors; 0.35% of 210,000 active;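 further: IP1 builds up when IMPase is blocked and the TR-FRET signal falls; potency means the concentration at half of the fitted maximal effect; plate controls were basal vehicle for no effect and high inhibitor control for full effect; nearly all actives have a fitted effect of over 50% in size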
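Steps: plate 2000 CHO-M1 cells per well and culture 16–30 h; add compound and lithium; incubate 30 min, 37C; add d2-IP1 tracer and Eu cryptate anti-IP1 antibody in lysis buffer; read after 10 min at room temperature.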
HTT aggregate: qHTS Multiplex Assay to Identify Dual Action Probes in a Cell Model of Huntington: Aggregate Formation (GFP). PC12 HttQ103-GFP aggregates, Acumen cytometry, 40 h. Potency, µM (series often up to 46.1 µM), inactives show top-dose activity change, negative = inhibition, actives largely listed as inhibitors. 1.1% of 220,000 active; further: potency means the concentration at half of the fitted maximal effect; on the % scale 0 is the no-effect control and ±100 the full control effect; nearly all actives have a fitted effect of over 60% in size
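Steps: seed 1500 PC12 HTTQ103-GFP cells/well; add tebufenozide, 100 nM final; add compound titration; add ATPLite reagent; quantify GFP aggregates by laser scanning cytometry.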
ALDH1A1 inh: qHTS Assay for Inhibitors of Aldehyde Dehydrogenase 1 (ALDH1A1); Potency, µM (series often up to 75.3 µM), for inactives: at the top dose activity, negative = inhibition, actives largely listed as inhibitors; 7.3% of 220,000 active; Purified ALDH1A1, NADH fluorescence, propionaldehyde substrate; AID 1030, 2008; active means well fitted inhibition curve with a large enough effect, not every such curve was filed as active; inconclusive means small, poorly fitted or top-dose-only effect, or another doubt; inactive means no such curve, though single readings can be large or run the other way;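 further: potency means the concentration at half of the fitted maximal effect; plate controls were no enzyme wells and a reference inhibitor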
Target sequence (P00352 whole entry, looked up): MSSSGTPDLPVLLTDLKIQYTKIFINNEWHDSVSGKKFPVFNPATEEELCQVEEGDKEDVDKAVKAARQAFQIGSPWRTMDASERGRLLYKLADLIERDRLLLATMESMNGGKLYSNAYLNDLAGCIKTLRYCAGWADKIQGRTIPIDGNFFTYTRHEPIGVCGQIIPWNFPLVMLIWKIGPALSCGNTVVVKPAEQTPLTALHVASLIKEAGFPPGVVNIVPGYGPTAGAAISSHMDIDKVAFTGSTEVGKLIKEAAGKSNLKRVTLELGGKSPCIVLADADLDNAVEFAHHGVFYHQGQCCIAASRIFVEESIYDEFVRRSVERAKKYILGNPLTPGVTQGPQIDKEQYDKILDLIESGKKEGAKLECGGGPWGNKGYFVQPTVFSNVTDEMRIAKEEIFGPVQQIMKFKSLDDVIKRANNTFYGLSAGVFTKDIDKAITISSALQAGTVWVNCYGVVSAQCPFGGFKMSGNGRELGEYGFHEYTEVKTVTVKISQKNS
HTT ATP protect: qHTS Multiplex Assay to Identify Dual Action Probes in a Cell Model of Huntington: Cytoprotection (ATP). Potency, µM (titrated, usually from 56.4 µM), without a hit: cytoprotection (ATP increase), actives largely listed as activators. AID 1471, 2008. PC12 HTT-Q103 induced, cytoprotection, ATP luminescence, 40 h. 0.14% of 230,000 active; further: potency means the concentration at half of the fitted maximal effect; % of control where 0% means no effect; nearly all actives have a fitted effect of over 45% in size
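PC12 cells with ecdysone-inducible HTT exon 1 Q103-GFP, induced with 100 nM tebufenozide and co-treated with library compounds in a dose series (1536-well, 1500 cells/well). Cytoprotection read as ATP content by ATPlite luminescence.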
HPGD inh: qHTS Assay for Inhibitors of HPGD (15-Hydroxyprostaglandin Dehydrogenase); 4.3% of 150,000 active; purified HPGD, NADH fluorescence kinetic, PGE2 substrate; 15-hydroxyprostaglandin dehydrogenase [NAD(+)] (Homo sapiens), P15428; AID 894, 2007; Potency, µM, for inactives: top-dose activity change, negative = inhibition, actives largely listed as inhibitors; active means well fitted inhibition curve with a large enough effect, not every such curve was filed as active; inconclusive means small, poorly fitted or top-dose-only effect, or another doubt; inactive means no such curve, though single readings can be large or run the other way; further: potency means the concentration at half of the fitted maximal effect; on the % scale 0 is the no-effect control and ±100 the full control effect
Target sequence (P15428 whole entry, looked up): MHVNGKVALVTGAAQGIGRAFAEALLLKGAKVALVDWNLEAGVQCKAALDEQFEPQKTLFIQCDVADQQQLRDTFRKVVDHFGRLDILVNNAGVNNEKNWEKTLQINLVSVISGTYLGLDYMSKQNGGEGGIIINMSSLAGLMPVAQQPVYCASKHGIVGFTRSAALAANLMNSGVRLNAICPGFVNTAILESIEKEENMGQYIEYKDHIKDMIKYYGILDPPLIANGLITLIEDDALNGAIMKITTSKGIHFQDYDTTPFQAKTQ
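20 nM HPGD preincubated 15 min at room temperature with compound in 50 mM Tris-HCl pH 8, 0.01% Tween 20. Started with 1 mM NAD+ and 30 uM prostaglandin E2; NADH fluorescence (360/450 nm) read 5 times over 30-s intervals, last minus first.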
IMPase cell inh: qHTS Assay for Identifying the Cell-Membrane Permeable IMPase Inhibitors | CHO-M1 cells, IP1 accumulation, HTRF TR-FRET ratio | inhibition (IP1 accumulation), % at 46.1 µM | 120,000 tested, under 10 active; active means well fitted curve in the direction sought with a large enough effect in the signal ratio, not every such curve was filed as active; inconclusive means small, poorly fitted or top-dose-only effect, or a change in a side signal; inactive means no such curve, though single readings can be large or run the other way; the % refers to the signal ratio;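 further: cells stimulated with carbachol in lithium chloride buffer; plate controls were DMSO basal wells for no effect and reference inhibitor wells for full effect; higher means more IMPase inhibition seen as more IP1 and lower FRET ratio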
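Seeded CHO-M1 cells were dosed with compound at up to 46 uM, stimulated with carbachol for 30 min, then lysed in IP-One detection reagents. Higher IP1 lowers the TR-FRET signal.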
* = called active by the depositor; u = inconclusive; x = no result given; ! = a repeat was not active; [ ] = dose if it differs, or a comment. Unless noted, the call rests on the fitted dose curve; in most records, active means well fitted curve in the direction sought with a large enough effect; inconclusive means small, poorly fitted or top-dose-only effect, or another doubt; inactive means no such curve, though single readings can be large; an effect the other way counts as inactive or inconclusive.

SMILES | IMPase Li cell | HTT aggregate | ALDH1A1 inh | HTT ATP protect | HPGD inh | IMPase cell inh
Cc1nc2ccccc2nc1SCC(=O)N1CCC(C)CC1 | 13µM* | -4% | u | 3% | -10% | u
CCOC(=O)CNC(=O)c1ccc(C)cc1 | 27%[38.3 µM] | -10% | 9% | 11% | -18% | 3
COc1ccc(CN2CCNC(=O)C2CC(=O)N2CCCCO2)cc1OC (configuration not stated) | -9% | -1%[9.22 µM] | u | -8%[10 µM] | x | x
CCc1cc2ccc(C)cc2nc1SCC(=O)Nc1cc(C)on1 | -3% | 9%[9.22 µM] | 25µM* | 12%[10 µM] | x | x
Cc1ccc(/C=N/n2c(COc3ccccc3)n[nH]c2=S)o1 | 2% | 24%[9.22 µM] | 11% | -33% | x | x
Oc1cccc2ccc(Nc3ccccn3)nc12 | 51%[38.3 µM] | 3.5µM* | -7% | -95%[10 µM] | -15% | 10
Cc1cc(C)c(S(=O)(=O)NCCc2cc3cc(C)c(C)cc3[nH]c2=O)c(C)c1 | x | x | x | x | x | 4
CCNc1ncc2nc(-c3cn(C)c4ccccc34)c(=O)n(CCC#N)c2n1 | -6% | x | u | u | x | x
CCCC(=O)Nc1ccc(Sc2ccc([N+](=O)[O-])cc2)cc1 | 62%[38.3 µM] | u | -15% | 21%[10 µM] | 18µM* | 9[1.84 µM]
NC[C@@H]1O[C@@H](O[C@H]2[C@H](O)[C@@H](O[C@@H]3O[C@@H](CO)[C@H](O)[C@@H](N)[C@@H]3O)[C@H](N)C[C@@H]2N)[C@@H](O)[C@H](O)[C@H]1O | 0% | x | 16% | u | -17% | x
O=C(O)c1ccc(C2CCCCC2)cn1 | 7%[38.3 µM] | 3.2µM* | -6% | -43% | -16% | 0
O=C1c2cccc(O)c2C(=O)c2c(O)cccc21 | -6% | u | u | -20% | 35µM*! | x
Brc1cccc(OCCCN2CCCCCC2)c1 | 18% | 7% | 13µM* | x | x | x
Cc1ccc(-c2csc(NC(=O)c3ccc(-c4ccccc4)cc3)n2)o1 | 34%[38.3 µM] | u | 20µM* | 1%[10 µM] | u | -6
O=C1C[C@@H]2CCN3C(=O)CCC[C@@H]([C@H]23)[C@@H]1Cc1ccccc1 | 9% | x | 16µM* | -9% | -1% | x
Cc1ccc(NC(=O)CCc2c(C)nc3ncnn3c2C)cc1 | -9%[38.3 µM] | 15% | 0% | 6% | -9% | 3
O=C(O)CCCCCNc1ccc2nsnc2c1[N+](=O)[O-] | -5% | -22% | -5% | -11%[1.9 µM] | 28µM* | 7
O=C(O)c1ccccc1C(=O)NNc1ccc(Cl)cc1Cl | 9% | 13%[9.22 µM] | 25µM* | -21% | x | x
O=c1c(-c2ccc(O)cc2)coc2c(C3OC(CO)C(O)C(O)C3O)c(O)ccc12 (configuration not stated) | -8% | x | u | 7% | u | x
O=C(O)c1cccc(NC(=S)N/N=C/c2cccnc2)c1 | -2% | 16% | 25µM* | 1% | x | x
Cc1ccc(O)c(Sc2cc(C)ccc2O)c1 | 30%[38.3 µM] | -3% | -3% | -2%[0.074 µM] | 16µM* | 20
CCOC(=O)c1c(C)[nH]c(C2=NNC(=Nc3ccc(OCC)cc3)SC2)c1C | 1% | -22% | u | 26%[10 µM] | -17% | x
C[C@@H](C(=O)Cc1ccc2ccccc2c1)[C@@H]1C[C@@]1(C)[C@@H](NP(=O)(c1ccccc1)c1ccccc1)c1ccccc1 | -7% | x | 5% | -84% | -16% | x
COCCNC(=O)CSc1nc(-c2cc(OC)c(OC)c(OC)c2)[nH]c1-c1ccc(Cl)cc1 | x | x | x | x | x | -4
CCCc1cc(-c2n[nH]c(C(=O)OCC)c2-c2cscn2)c(O)cc1O | 6%[38.3 µM] | 12% | 8.9µM* | 22% | 3% | -8
SMILES | IMPase Li cell | HTT aggregate | ALDH1A1 inh | HTT ATP protect | HPGD inh | IMPase cell inh
O=C1CC(N2CCC(Cc3ccccc3)CC2)C(=O)N1CCc1ccccc1 (configuration not stated) | 28%[38.3 µM] | -31% | 2.2µM* | 8%[10 µM] | -17% | -11
COc1cc(/C=C2/C(=O)CNC2=O)ccc1O | 44% | 8% | 13µM* | -22%[10 µM] | x | x
CN1CCC(=C2c3ccccc3C(O)c3ccccc32)CC1 (configuration not stated) | x | -15%[9.22 µM] | x | 11%[10 µM] | x | x
O=C(CSc1ccc(-c2cccs2)nn1)NCc1ccccc1Cl | -1% | 16% | 0% | 8%[10 µM] | 32µM* | u
COc1cccc(-c2nc(S(=O)(=O)c3ccccc3)c(N3CCC(C)CC3)o2)c1 | x | x | x | x | x | 3
C=CCOC(=O)[C@H](O)[C@@H](O)C(=O)OCC=C | 5% | x | 0% | u | -3% | x
Cc1ccc(C(=O)CC2(O)C(=O)N(CN3CCOCC3)c3ccccc32)cc1 (configuration not stated) | 13%[38.3 µM] | u | 14µM* | 4% | -15% | -5
Cc1ccc(NC(=O)CCCc2nc3ccccc3s2)c(O)c1 | -10% | u | -1% | 27% | x | x
COc1ccc(N=C2SC(CC(=O)Nc3ccc(F)cc3)C(=O)N2Cc2ccco2)cc1 (configuration not stated) | 8% | -4% | 3.5µM* | 21%[10 µM] | -13% | x
O=S(=O)(O)n1ccnc1 (tested in a mixture with another compound) | -1% | x | 7%[13.5 µM] | -13%[10 µM] | -9% | x
O=C(c1cc2nc(-c3ccccc3)cc(C(F)(F)F)n2n1)N1CCCC1 | x | x | x | -35%[10 µM] | x | x
Cc1c(Br)c([N+](=O)[O-])nn1CC(=O)Nc1ccc(C(N)=O)cc1 | 8% | x | -1% | x | x | x
CC(C)c1ccc(Nc2c(-c3ccsc3)nc3ccc(Cl)cn23)cc1 | x | x | x | x | x | 6
Cc1cc(C)c(S(=O)(=O)NCc2ccncc2)c(C)c1 | 43%[38.3 µM] | 6.3µM* | 6% | 35% | -6% | 9
O=C(c1ccco1)[C@@H]1[C@@H]2C(=O)N(c3ccccc3)C(=O)[C@@H]2C2c3ccccc3C=CN21 (some centres not stated) | 10%[38.3 µM] | u | 2.2µM* | -1%[0.074 µM] | u | 7
O=C1CCC[C@@H](C(C(=O)OCc2ccccc2)C(=O)OCc2ccccc2)C1 | x | x | -23%[13.5 µM] | -16%[10 µM] | x | x
COc1cccc(CN2CCNC(=O)C2CC(=O)N(Cc2cnn(C)c2)C(C)C)c1 (configuration not stated) | 8% | -8%[9.22 µM] | -1% | 5%[10 µM] | x | x
Cc1oc(/N=C/c2c(O)ccc3ccccc23)c(C#N)c1C | 1%[38.3 µM] | -1% | 35µM* | -2% | -13% | 7
Cc1coc(C)c1C(=O)CC1(O)C(=O)N(CCc2ccccc2)c2ccccc21 (configuration not stated) | 34%[38.3 µM] | u | 4.5µM* | -4% | u | 11
